Measurements reported in PubChem BioAssay (NCI).
About 83,000 compounds went through this panel and 20% of them were active in at least one assay; those are over-represented in the sample as a whole.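 The endpoint reported here, percent growth, reads 100 for growth as untreated, 0 for no net growth and -100 for all cells dead.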 Unmarked numbers belong to inactive results. The source made the active and inactive calls. How the source made its calls: active means growth percent below 10; inactive means the rest.

system: MDA-MB-435 melanoma; experiment: NCI-60 one-dose screen, 48 h (100 = growth as untreated, 0 = no growth, -100 = all killed); conditions: 10 µM unless noted

SMILES	growth
Cc1ccc2c(c1)c(Sc1ccc(C(=O)NO)cc1)c1n2CN(C)CC1	18.9%
O=C1NC(=S)S/C1=C\c1cccc([N+](=O)[O-])c1	93.7%
CCCN(CCC)c1ccc(/C=C/c2ccc3cc(OCC)ccc3n2)cc1	95%
Clc1ccc(C2=NN(c3ccccc3)[C@H](c3cn(-c4ccccc4)nc3-c3ccccc3)C2)cc1	99.8%
COc1cc(C(=O)/C=C/c2c(-c3cccs3)nc3sccn23)cc(OC)c1OC	2.16% (active)
CCOC(=O)C1=C(C)N2C(=NC3=C(CCCC/C3=C\c3cc(OC)c(OC)c(OC)c3)C2c2cc(OC)c(OC)c(OC)c2)S1 (stereo not drawn)	68.4%
CN1CCN(c2nc(-c3ccncc3)nc3sc4c(c23)CCCCCC4)CC1	77.7%
COc1ccc(-n2ncc3c4nc(OC)c(S(=O)(=O)c5ccccc5)cc4ccc32)cc1	83.3%
COc1ccc(C2CC(c3cc(OC)c(OC)c(OC)c3)=NN2c2ccc(S(N)(=O)=O)cc2)cc1 (stereo not drawn)	66.2%
Cc1nn(CC(=O)O)c2c1C(=O)CC(C)(C)C2	106%
O=C1C(Br)=C(c2ccccc2)C(=O)C(Br)=C1c1ccccc1	91.4%
Cc1ccc(C)c2c1sc1nc3nc4sc5ccccc5n4c(=N)c3c(=O)n12	121%
Nc1cc(Br)c(-c2nnc(CCC(=O)c3nc4ccccc4[nH]3)o2)c(Br)c1	5.71% (active)
COc1ccc(Nc2nc(NCCNc3ccnc4cc(Cl)ccc34)nc(N3CCOCC3)n2)cc1	11.1%
Cc1nc2cc(Nc3nc(N4CCOCC4)nc(N4CCN(C)CC4)n3)ccc2n1Cc1ccccc1	100%
COc1ccc(-c2nc3sc(C)cn3c2/C=C/C(=O)c2cc(OC)c(OC)c(OC)c2)cc1	20.9%
O=[N+]([O-])c1ccc(O)c2ncccc12	43.8%

SMILES	growth
CC1(C)N=C(N)N=C(N)N1c1cccc(/C=C/C=C/c2cccc([N+](=O)[O-])c2)c1	23.3%
O=c1nc(NO)[nH]c(=O)n1Cc1ccccc1	101%
C[C@@H](Oc1cc(-c2cnn(C3CC4(CCNCC4)C3)c2)cnc1N)c1c(F)ccc(Cl)c1Cl	-70.4% (active)
C=CC(=O)N1CC2(CC(n3nc(-c4ccc(Oc5ccccc5)cc4)c4c(N)ncnc43)C2)C1	30.4%
COc1ccc(OC)c(C2C(C#N)=C(N)Oc3cc(O)ccc32)c1 (stereo not drawn)	83.4%
CC(C)(C)[Si](C)(C)OC1[C@@H](O[Si](C)(C)C(C)(C)C)[C@@H](CNC(=O)NC(=O)C(F)(F)F)O[C@H]1n1cnc2c(NC(=O)Nc3ccccc3)ncnc21 (stereo partly drawn)	-4.83% (active)
Nc1nc(N)c(N=Nc2c(Br)cc(S(N)(=O)=O)cc2Br)c(N)n1	48.3%
O=C(NCc1cccnc1)c1ccc([N+](=O)[O-])o1	-19.9% (active)
Cn1c(=O)c2c(-c3ccccc3F)n(-c3ccc4c(c3)OCO4)cc2n(C)c1=O	88.6%
Nc1nc2c(s1)CCc1c-2c(Br)n(Cc2ccccc2)c1Br	95.6%
CN1CCc2c(c3ccccc3c3ccccc23)C1	51.4%
COc1cccc(C2C3=C(COC3=O)N(CCO)c3cc4c(cc32)CCC4)c1 (stereo not drawn)	-32.7% (active)
O=C(Nc1ccc(F)cc1)c1ccc(C(=O)Nc2ccc(F)cc2)cc1	101%
Cc1cc(O)cc2c1[C@H]1CC[C@]3(C)[C@@H](O)CC[C@H]3[C@@H]1C=C2	7.81% (active)
C[C@@H](Oc1cc(-c2cnn(C3CC4(CCCNC4)C3)c2)cnc1N)c1c(Cl)ccc(F)c1Cl (stereo partly drawn)	12.6%
Clc1ccc(Nc2nc(Nc3ccccc3)nc(Nc3ccc(-c4cc(-c5ccc(Cl)cc5)on4)cc3)n2)cc1	11.1%
Cc1nc(-c2ccccc2)cc2c(O)c(C(=O)N/N=C/Cc3ccccc3)[nH]c(=O)c12	118%

system: SW-620 colon; experiment: as above; conditions: 10 µM unless noted

SMILES	growth
Cc1ccc2c(c1)c(Sc1ccc(C(=O)NO)cc1)c1n2CN(C)CC1	7.66% (active)
O=C1NC(=S)S/C1=C\c1cccc([N+](=O)[O-])c1	115%
CCCN(CCC)c1ccc(/C=C/c2ccc3cc(OCC)ccc3n2)cc1	89.6%
Clc1ccc(C2=NN(c3ccccc3)[C@H](c3cn(-c4ccccc4)nc3-c3ccccc3)C2)cc1	107%
COc1cc(C(=O)/C=C/c2c(-c3cccs3)nc3sccn23)cc(OC)c1OC	8.66% (active)
CCOC(=O)C1=C(C)N2C(=NC3=C(CCCC/C3=C\c3cc(OC)c(OC)c(OC)c3)C2c2cc(OC)c(OC)c(OC)c2)S1 (stereo not drawn)	82.5%
CN1CCN(c2nc(-c3ccncc3)nc3sc4c(c23)CCCCCC4)CC1	77.1%
COc1ccc(-n2ncc3c4nc(OC)c(S(=O)(=O)c5ccccc5)cc4ccc32)cc1	90%
COc1ccc(C2CC(c3cc(OC)c(OC)c(OC)c3)=NN2c2ccc(S(N)(=O)=O)cc2)cc1 (stereo not drawn)	67.9%
Cc1nn(CC(=O)O)c2c1C(=O)CC(C)(C)C2	117%
O=C1C(Br)=C(c2ccccc2)C(=O)C(Br)=C1c1ccccc1	94.2%
Cc1ccc(C)c2c1sc1nc3nc4sc5ccccc5n4c(=N)c3c(=O)n12	108%
Nc1cc(Br)c(-c2nnc(CCC(=O)c3nc4ccccc4[nH]3)o2)c(Br)c1	72.1%
COc1ccc(Nc2nc(NCCNc3ccnc4cc(Cl)ccc34)nc(N3CCOCC3)n2)cc1	27.2%
Cc1nc2cc(Nc3nc(N4CCOCC4)nc(N4CCN(C)CC4)n3)ccc2n1Cc1ccccc1	104%
COc1ccc(-c2nc3sc(C)cn3c2/C=C/C(=O)c2cc(OC)c(OC)c(OC)c2)cc1	64.3%
O=[N+]([O-])c1ccc(O)c2ncccc12	32.6%

SMILES	growth
CC1(C)N=C(N)N=C(N)N1c1cccc(/C=C/C=C/c2cccc([N+](=O)[O-])c2)c1	44.6%
O=c1nc(NO)[nH]c(=O)n1Cc1ccccc1	108%
C[C@@H](Oc1cc(-c2cnn(C3CC4(CCNCC4)C3)c2)cnc1N)c1c(F)ccc(Cl)c1Cl	-46% (active)
C=CC(=O)N1CC2(CC(n3nc(-c4ccc(Oc5ccccc5)cc4)c4c(N)ncnc43)C2)C1	78.8%
COc1ccc(OC)c(C2C(C#N)=C(N)Oc3cc(O)ccc32)c1 (stereo not drawn)	101%
CC(C)(C)[Si](C)(C)OC1[C@@H](O[Si](C)(C)C(C)(C)C)[C@@H](CNC(=O)NC(=O)C(F)(F)F)O[C@H]1n1cnc2c(NC(=O)Nc3ccccc3)ncnc21 (stereo partly drawn)	71.2%
Nc1nc(N)c(N=Nc2c(Br)cc(S(N)(=O)=O)cc2Br)c(N)n1	98%
O=C(NCc1cccnc1)c1ccc([N+](=O)[O-])o1	-65.3% (active)
Cn1c(=O)c2c(-c3ccccc3F)n(-c3ccc4c(c3)OCO4)cc2n(C)c1=O	102%
Nc1nc2c(s1)CCc1c-2c(Br)n(Cc2ccccc2)c1Br	35.3%
CN1CCc2c(c3ccccc3c3ccccc23)C1	28.7%
COc1cccc(C2C3=C(COC3=O)N(CCO)c3cc4c(cc32)CCC4)c1 (stereo not drawn)	18.8%
O=C(Nc1ccc(F)cc1)c1ccc(C(=O)Nc2ccc(F)cc2)cc1	109%
Cc1cc(O)cc2c1[C@H]1CC[C@]3(C)[C@@H](O)CC[C@H]3[C@@H]1C=C2	72%
C[C@@H](Oc1cc(-c2cnn(C3CC4(CCCNC4)C3)c2)cnc1N)c1c(Cl)ccc(F)c1Cl (stereo partly drawn)	-4.07% (active)
Clc1ccc(Nc2nc(Nc3ccccc3)nc(Nc3ccc(-c4cc(-c5ccc(Cl)cc5)on4)cc3)n2)cc1	38.7%
Cc1nc(-c2ccccc2)cc2c(O)c(C(=O)N/N=C/Cc3ccccc3)[nH]c(=O)c12	107%
